Measured values from PubChem BioAssay.
Records with an inconclusive call do not appear. Activity calls are given as the source filed them.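 How the source made its calls, unless noted: active means inhibition above the screen-wide mean plus 3 SD, about 51%; inactive means the rest.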

Assays:
[1] = rapamycin-like changes in RPL19A-GFP expression – cell-based, S. cerevisiae, multiplex flow cytometry, primary screen (AID 1862; in the data active means percent of DMSO control GFP below about 86%;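 further: lower values mimic rapamycin by blocking the RPL19A rise seen in DMSO cells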); conditions: S. cerevisiae RPL19A-GFP strain, flow cytometry fluorescence, 3 h; at 10 µM; stronger effect = lower value
[2] = TOR pathway GLN3 branch reporter MEP2-GFP changes – S. cerevisiae, multiplex flow cytometry, primary screen (AID 1867;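 active means GFP response, as percent of the DMSO control, above the screen-wide mean plus 3 SD, about 139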;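 further: median GFP channel fluorescence of barcode-gated MEP2-GFP cells measured by flow cytometry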); conditions: S. cerevisiae MEP2-GFP strain, 3 h, at 10 µM, stronger effect = higher value, 100% means same as DMSO wells
[3] = TOR pathway RTG branch CIT2 reporter changes – S. cerevisiae, GFP fusion, multiplex flow cytometry, primary screen (AID 1870;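 active means percent response above a set limit, the screen-wide mean plus 3 SD, cut at about 130% in these data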;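 further: barcoded CIT2-GFP strain pooled with four other GFP strains with rapamycin as positive control; median GFP fluorescence per well over plate mean of DMSO wells so 100% = DMSO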); conditions: S. cerevisiae CIT2-GFP expression, 3 h, at 10 µM, stronger effect = higher value
[4] = TOR pathway LAP4-GFP level changes – S. cerevisiae, multiplex flow cytometry, primary screen (AID 1873;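 active means GFP signal, as percent of the solvent control, above the screen mean plus 3 SD, about 149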); conditions: S. cerevisiae LAP4-GFP expression, 3 h, at 10 µM, stronger effect = higher value
[5] = yeast AGP1-GFP level changes, GLN3 branch – cell-based, multiplex flow cytometry, S. cerevisiae, primary screen (AID 1887;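 active means GFP signal above the screen-wide mean plus 3 SD, that is over about 124.5% of the solvent control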;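 further: AGP1-GFP fusion strain of S. cerevisiae within a five-strain barcoded multiplex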); conditions: 3 h, at 10 µM, stronger effect = higher value
[6] = reduced mouse 2C T cell binding to pMHC/ICAM-1 vesicles – MLPCN validation set, flow cytometry, LFA-1/ICAM-1 modulator project, pilot screen (AID 2523;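 active means response below a set limit, under 55% cells CD8-positive and vesicle-bound, and CD8 cells' 90th-percentile brightness under 279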;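 on vesicle binding response: mean PE anti-B7-1 fluorescence of CD8+ cells relative to row control; 100% = QL9-loaded vesicles with DMSO vehicle in the same plate row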); conditions: 2C mouse CD8+ T cells, at 7 µM, stronger effect = lower value; double positive events: measured here: CD8+/vesicle+ event percentage
[7] = molecular target: Integrin beta-1 (Homo sapiens) + Integrin alpha-4 (Homo sapiens) (UniProt P13612+P05556); experiment: alpha4beta1 integrin LIBS antibody binding reduction – U937 cells, HUTS-21 mAb, flow cytometry, validation set, VLA-4 allosteric modulator project, pilot screen (AID 2674;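 active means inhibition above 50%, about 3 SD of the validation set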;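 further: antibody binding induced by the VLA-4 ligand LDV present at three times its Kd; 0% = LDV ligand with antibody and no compound and 100% = antibody without LDV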); conditions: HUTS-21 LIBS mAb binding, at 6.7 µM, stronger effect = higher value, binding induced by LDV ligand
[8] = calorie-restriction mimetic ROS inhibitors, yeast – validation compound set, pilot screen (AID 2706;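 active means superoxide response below 65% of plate, a cut near 3 SD across the whole screen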;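 further: yeast exposed to compound for one week at 30 degrees C before staining; 100% = mean of all compound wells on the same plate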); conditions: S. cerevisiae aging, superoxide DHE fluorescence; at 10 µM; stronger effect = lower value
[9] = molecular target: Beta-adrenergic receptor kinase 1 (Homo sapiens) (UniProt P25098); experiment: GRK2 binders displacing RNA aptamer, biochemical, validation, human GRK2, bead flow cytometry (AID 488806;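 active means aptamer binding inhibition above 30%, about 3 SD of noise from non-fluorescent compounds; inactive means inhibition at or below 30%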); conditions: bead-bound GRK2, FAM-aptamer displacement, at 10 µM, stronger effect = higher value
[10] = molecular target: Beta-2 adrenergic receptor (Homo sapiens) (UniProt P07550); experiment: agonist-induced loss of surface beta2AR – cell-based, FAP fluorogen, flow cytometry, validation set, pilot screen (AID 504459;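 active means percent response above 42, roughly 3 SD of non-fluorescent test compounds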;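 further: agonist-driven loss of surface beta2AR via internalization measured by FAP dye flow cytometry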); conditions: Am2.2-beta2AR cells, at 10 µM, stronger effect = higher value
[11] = molecular target: AP-2 complex subunit beta (Homo sapiens) (UniProt P63010); experiment: beta-arrestin/AP2 interaction blockers – biochemical, validation set, GST-AP2 beads, flow cytometry, pilot screen (AID 504541;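 active means inhibition above 54%, about 3 SD of non-fluorescent compounds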;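 further: AP2 carries R879A mutation and is captured from E. coli lysate; bead-bound FITC arrestin peptide fluorescence measuring arrestin peptide binding to AP2; 0% = DMSO wells and 100% = excess unlabeled arrestin peptide control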); conditions: FITC arrestin peptide, at 10 µM, stronger effect = higher value, AP2 beta2 appendage fragment, R879A mutant
[12] = cytosolic pH regulators acting via V-ATPase – S. cerevisiae, pHLuorin, HTS validation (AID 504600; in the data active means response above about 15%;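 further: plate controls were DMSO for no effect and reference compound for full effect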); conditions: V-ATPase proton transport, at 10 µM, stronger effect = higher value
[13] = system: anti-desmoglein-3 scFv antibody binding to human DSG3; experiment: blockers of pathogenic pemphigus antibody–desmoglein-3 binding – biochemical, validation compound set, bead-based, flow cytometry, pilot screen (AID 588368;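 active means binding below the plate cutoff, the plate median minus 3 SD, with a reading above zero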;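 further: signal is the median channel fluorescence of bead-bound GFP antibody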); conditions: Protein G beads, DSG3-Fc, scFv-GFP binding, at 10 µM, stronger effect = lower value
[14] = Nile Red efflux blockade in pump-expressing yeast – validation compound set, multiplex, phenotypic, pilot screen (AID 588506;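 active means efflux inhibition above 0.42, the validation set average plus 4 SD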;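 further: Nile Red retained in cells so higher fluorescence means more efflux inhibition; 0 = negative control wells and 1 = enniatin B 25 µM full block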); conditions: S. cerevisiae pump-expressing triplex, Nile Red efflux flow cytometry; at 10 µM; stronger effect = higher value; the pumps come from Candida albicans
[15] = molecular target: ATP-binding cassette sub-family B member 6 (Homo sapiens) (UniProt Q9NP58); experiment: blockers of ABCB6-driven porphyrin uptake – K562-ABCB6 cells, flow cytometry, validation set, pilot screen (AID 588550); conditions: K562-ABCB6 porphyrin accumulation, 1 h, at 10 µM, stronger effect = higher value;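 further: 0% = DMSO wells and 100% = benzethonium chloride 70 µM positive control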
[16] = AML differentiation inducers, ER-HoxA9 marrow cells – cell-based, GFP/MAC1 double positive, flow cytometry, validation set, primary screen (AID 588685;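 active means differentiation response of at least 50%, scaled between solvent and reference control, from cells with both markers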;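 further: compound exposure lasts four days before antibody staining and flow analysis; 0% = DMSO wells and 100% = 5 µM fulvestrant positive control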); conditions: stronger effect = higher value, normalized: vehicle 0, fulvestrant 100

Beta-2 adrenergic receptor (Homo sapiens), sequence (P07550 whole entry, looked up): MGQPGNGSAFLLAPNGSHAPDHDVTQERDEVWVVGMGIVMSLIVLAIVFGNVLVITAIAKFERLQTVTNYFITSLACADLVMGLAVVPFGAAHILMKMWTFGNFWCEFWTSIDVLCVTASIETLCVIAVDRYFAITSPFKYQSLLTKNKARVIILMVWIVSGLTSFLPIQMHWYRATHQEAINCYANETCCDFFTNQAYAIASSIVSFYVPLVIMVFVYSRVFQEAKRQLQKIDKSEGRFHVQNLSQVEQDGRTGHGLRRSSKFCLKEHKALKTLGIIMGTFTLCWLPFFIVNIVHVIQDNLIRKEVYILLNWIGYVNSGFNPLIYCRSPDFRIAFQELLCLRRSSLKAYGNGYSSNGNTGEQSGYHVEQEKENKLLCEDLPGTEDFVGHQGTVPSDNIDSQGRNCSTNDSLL
Integrin beta-1 (Homo sapiens) + Integrin alpha-4 (Homo sapiens), sequence (P05556 whole entry, looked up): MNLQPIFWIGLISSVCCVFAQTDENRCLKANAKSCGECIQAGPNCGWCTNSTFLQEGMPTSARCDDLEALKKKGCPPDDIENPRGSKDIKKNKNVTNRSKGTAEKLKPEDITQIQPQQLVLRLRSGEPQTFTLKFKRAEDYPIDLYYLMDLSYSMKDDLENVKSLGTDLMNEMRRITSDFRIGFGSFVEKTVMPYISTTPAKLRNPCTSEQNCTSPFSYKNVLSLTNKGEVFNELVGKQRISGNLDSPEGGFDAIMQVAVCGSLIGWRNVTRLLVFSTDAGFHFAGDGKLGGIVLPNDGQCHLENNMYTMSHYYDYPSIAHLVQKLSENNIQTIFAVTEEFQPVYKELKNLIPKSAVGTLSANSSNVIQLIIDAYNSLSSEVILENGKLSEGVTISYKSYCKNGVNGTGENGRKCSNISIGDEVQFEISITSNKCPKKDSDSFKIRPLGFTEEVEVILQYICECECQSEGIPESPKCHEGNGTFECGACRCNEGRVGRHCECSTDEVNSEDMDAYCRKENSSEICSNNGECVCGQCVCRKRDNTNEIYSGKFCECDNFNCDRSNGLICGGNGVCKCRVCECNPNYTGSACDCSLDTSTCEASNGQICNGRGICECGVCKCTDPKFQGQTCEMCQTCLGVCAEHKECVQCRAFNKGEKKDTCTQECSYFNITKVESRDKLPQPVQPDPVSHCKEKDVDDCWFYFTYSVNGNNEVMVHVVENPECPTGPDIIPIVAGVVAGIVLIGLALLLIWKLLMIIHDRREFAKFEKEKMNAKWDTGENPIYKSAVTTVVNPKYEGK
Integrin beta-1 (Homo sapiens) + Integrin alpha-4 (Homo sapiens), sequence (P13612 whole entry, looked up): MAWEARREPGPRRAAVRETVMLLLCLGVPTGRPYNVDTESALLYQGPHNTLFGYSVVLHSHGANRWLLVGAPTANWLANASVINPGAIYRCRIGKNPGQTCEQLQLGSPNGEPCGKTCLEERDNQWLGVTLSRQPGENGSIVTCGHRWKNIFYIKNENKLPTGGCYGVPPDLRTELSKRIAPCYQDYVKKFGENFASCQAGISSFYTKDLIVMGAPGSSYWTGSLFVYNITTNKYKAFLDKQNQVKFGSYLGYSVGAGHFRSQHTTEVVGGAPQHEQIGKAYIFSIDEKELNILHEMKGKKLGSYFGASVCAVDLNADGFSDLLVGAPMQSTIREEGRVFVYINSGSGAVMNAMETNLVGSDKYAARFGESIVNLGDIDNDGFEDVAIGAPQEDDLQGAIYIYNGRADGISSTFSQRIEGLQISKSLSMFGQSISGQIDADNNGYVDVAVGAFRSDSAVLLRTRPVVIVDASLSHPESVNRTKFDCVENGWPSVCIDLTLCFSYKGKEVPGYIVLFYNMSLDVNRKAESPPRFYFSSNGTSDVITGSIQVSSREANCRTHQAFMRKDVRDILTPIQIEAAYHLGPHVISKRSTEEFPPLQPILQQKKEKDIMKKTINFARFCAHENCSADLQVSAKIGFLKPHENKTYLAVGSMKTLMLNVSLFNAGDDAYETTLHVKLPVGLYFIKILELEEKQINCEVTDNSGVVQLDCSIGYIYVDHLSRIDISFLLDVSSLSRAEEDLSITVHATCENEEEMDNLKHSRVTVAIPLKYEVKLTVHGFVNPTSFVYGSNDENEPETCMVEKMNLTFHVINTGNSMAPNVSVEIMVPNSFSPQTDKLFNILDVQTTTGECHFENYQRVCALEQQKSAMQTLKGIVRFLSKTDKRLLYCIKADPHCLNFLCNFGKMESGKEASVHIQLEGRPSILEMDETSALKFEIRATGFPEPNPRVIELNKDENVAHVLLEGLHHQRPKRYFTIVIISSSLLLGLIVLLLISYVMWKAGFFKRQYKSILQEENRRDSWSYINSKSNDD
AP-2 complex subunit beta (Homo sapiens), sequence (P63010 whole entry, looked up, the tested form may be a part, one chain of several): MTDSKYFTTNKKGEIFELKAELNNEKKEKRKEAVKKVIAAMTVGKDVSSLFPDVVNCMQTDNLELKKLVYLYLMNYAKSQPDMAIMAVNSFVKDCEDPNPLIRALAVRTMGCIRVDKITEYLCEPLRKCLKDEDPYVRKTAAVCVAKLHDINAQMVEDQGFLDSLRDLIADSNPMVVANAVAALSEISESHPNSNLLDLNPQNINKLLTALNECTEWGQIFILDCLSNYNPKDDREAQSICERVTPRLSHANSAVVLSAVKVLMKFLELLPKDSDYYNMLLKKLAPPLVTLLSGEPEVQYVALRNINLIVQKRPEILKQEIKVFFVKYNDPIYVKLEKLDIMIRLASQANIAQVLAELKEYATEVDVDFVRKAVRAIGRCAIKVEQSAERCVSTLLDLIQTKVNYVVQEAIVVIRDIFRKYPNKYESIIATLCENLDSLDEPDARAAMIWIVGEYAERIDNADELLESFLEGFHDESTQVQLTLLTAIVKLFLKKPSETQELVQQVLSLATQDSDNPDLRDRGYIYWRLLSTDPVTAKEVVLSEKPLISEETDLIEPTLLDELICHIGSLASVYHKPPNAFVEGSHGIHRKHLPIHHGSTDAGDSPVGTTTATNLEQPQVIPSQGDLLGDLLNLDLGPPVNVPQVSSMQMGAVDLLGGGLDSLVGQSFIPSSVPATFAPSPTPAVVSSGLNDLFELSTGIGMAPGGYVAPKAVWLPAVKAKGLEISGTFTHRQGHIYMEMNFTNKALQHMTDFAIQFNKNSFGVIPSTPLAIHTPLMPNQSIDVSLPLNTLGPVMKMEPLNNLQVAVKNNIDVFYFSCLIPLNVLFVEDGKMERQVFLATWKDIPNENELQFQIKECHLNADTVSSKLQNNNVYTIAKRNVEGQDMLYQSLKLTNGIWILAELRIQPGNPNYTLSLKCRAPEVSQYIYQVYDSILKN
Beta-adrenergic receptor kinase 1 (Homo sapiens), sequence (P25098 whole entry, looked up): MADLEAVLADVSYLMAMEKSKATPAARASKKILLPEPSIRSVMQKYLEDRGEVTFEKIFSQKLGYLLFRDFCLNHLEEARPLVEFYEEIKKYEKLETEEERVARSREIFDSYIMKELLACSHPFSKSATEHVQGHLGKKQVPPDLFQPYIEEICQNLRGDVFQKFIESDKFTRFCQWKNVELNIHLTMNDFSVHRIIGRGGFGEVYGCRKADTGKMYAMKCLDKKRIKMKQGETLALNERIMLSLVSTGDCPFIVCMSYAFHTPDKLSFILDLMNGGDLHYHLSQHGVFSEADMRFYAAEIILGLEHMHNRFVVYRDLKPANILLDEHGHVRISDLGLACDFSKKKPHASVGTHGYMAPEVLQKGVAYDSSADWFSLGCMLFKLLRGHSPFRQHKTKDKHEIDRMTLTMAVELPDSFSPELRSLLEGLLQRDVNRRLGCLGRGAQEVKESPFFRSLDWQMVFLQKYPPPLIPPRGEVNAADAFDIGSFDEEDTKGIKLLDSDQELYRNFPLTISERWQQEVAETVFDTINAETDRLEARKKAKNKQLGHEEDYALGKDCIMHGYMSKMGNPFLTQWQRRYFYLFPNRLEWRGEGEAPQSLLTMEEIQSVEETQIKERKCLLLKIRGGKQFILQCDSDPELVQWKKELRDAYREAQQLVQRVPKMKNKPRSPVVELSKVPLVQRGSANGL
ATP-binding cassette sub-family B member 6 (Homo sapiens), sequence (Q9NP58 whole entry, looked up): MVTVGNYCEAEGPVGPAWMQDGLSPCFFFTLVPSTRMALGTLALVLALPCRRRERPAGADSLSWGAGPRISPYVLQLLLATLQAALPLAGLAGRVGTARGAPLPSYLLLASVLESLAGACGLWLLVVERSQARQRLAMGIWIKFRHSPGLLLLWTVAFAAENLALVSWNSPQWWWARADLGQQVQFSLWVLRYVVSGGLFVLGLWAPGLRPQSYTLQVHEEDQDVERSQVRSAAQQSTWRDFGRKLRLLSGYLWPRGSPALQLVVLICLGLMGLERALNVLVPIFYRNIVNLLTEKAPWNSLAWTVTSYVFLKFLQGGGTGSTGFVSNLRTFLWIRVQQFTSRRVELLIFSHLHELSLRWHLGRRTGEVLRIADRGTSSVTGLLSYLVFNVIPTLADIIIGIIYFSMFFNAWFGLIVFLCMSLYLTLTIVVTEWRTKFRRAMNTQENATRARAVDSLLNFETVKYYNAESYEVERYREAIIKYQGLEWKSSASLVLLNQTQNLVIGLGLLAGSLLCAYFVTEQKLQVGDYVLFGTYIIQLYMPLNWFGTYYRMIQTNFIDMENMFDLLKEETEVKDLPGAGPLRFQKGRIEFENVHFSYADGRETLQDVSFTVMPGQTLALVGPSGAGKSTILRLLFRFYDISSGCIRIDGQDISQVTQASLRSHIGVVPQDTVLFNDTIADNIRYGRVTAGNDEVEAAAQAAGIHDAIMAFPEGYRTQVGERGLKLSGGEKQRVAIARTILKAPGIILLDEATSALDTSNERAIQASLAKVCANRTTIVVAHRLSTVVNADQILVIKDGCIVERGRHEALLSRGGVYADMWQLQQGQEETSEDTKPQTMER

Row | Compound | percent of DMSO control GFP [1] | GFP response vs DMSO [2] | percent response of DMSO control [3] | GFP response vs DMSO [4] | GFP response, % of DMSO [5] | double positive events [6] | vesicle binding response [6] | inhibition [7] | superoxide response (% of plate) [8] | aptamer binding inhibition [9] | response [10] | inhibition [11] | response [12] | binding (% of control) [13] | efflux inhibition (fraction of control) [14] | inhibition [15] | differentiation response [16]
1 | CCCc1cc(=O)[nH]c(=S)[nH]1 | 99.1% (inactive) | 101% (inactive) | 96.5% (inactive) | 103% (inactive) | 107% (inactive) | 61.7% | 144% (inactive) | -2.43% (inactive) | 86.8% (inactive) | 0% (inactive) | -3.16% (inactive) | -5.08% (inactive) | 12.1% (inactive) | 101% (inactive) | 0.44 (active) | -3% (inactive) | -1.65% (inactive)
2 | O=C1CCCN1C(=O)CCC(=O)N1CCCC1=O | 107% (inactive) | 95.1% (inactive) | 109% (inactive) | 87.4% (inactive) | 106% (inactive) | 62.6% | 235% (inactive) | -11.9% (inactive) | 96.9% (inactive) | 0% (inactive) | -7.65% (inactive) | -9.79% (inactive) | -1.12% (inactive) | 95.6% (inactive) | -0.1 (inactive) | -2% (inactive) | 2.2% (inactive)
3 | CC(=O)OCC(=O)[C@@]1(O)CC[C@H]2[C@@H]3CCC4=CC(=O)C=C[C@]4(C)[C@H]3[C@@H](O)C[C@@]21C | 90.2% (inactive) | 132% (inactive) | 99.2% (inactive) | 101% (inactive) | 103% (inactive) | 66.4% | 161% (inactive) | 9.37% (inactive) | 97% (inactive) | 1% (inactive) | 4% (inactive) | 8.75% (inactive) | -0.94% (inactive) | 98.1% (inactive) | -0.09 (inactive) | 9% (inactive) | 5.73% (inactive)
4 | C#C[C@]1(O)CC[C@H]2[C@@H]3CCc4cc(O)ccc4[C@H]3CC[C@@]21C | 94.4% (inactive) | 109% (inactive) | 110% (inactive) | 84.7% (inactive) | 100% (inactive) | 51.2% | 88.7% (inactive) | 7.43% (inactive) | 76.7% (inactive) | -5% (inactive) | -0.6% (inactive) | 1.36% (inactive) | 2.14% (inactive) | 106% (inactive) | 0.19 (inactive) | 9% (inactive) | -3.28% (inactive)
5 | CCn1c(N2CCN(CC(=O)c3c(C)n(C)c4ccc(OC)cc34)CC2)nc2c1c(=O)[nH]c(=O)n2C | 101% (inactive) | 104% (inactive) | 97.8% (inactive) | 91.4% (inactive) | 99.9% (inactive) | 60% | 206% (inactive) | -18.1% (inactive) | 100% (inactive) | 1% (inactive) | -1.41% (inactive) | 12.1% (inactive) | -2.91% (inactive) | 101% (inactive) | -0.26 (inactive) | 23% (inactive) | -2.69% (inactive)
6 | OCC(O)CN1CCN(c2ccccc2)CC1 (stereo unspecified) | 99.3% (inactive) | 103% (inactive) | 90.5% (inactive) | 103% (inactive) | 102% (inactive) | 59.4% | 145% (inactive) | 9.1% (inactive) | 99.2% (inactive) | 7% (inactive) | -29.2% (inactive) | -3.7% (inactive) | -24.2% (inactive) | 96.2% (inactive) | -0.04 (inactive) | 9% (inactive) | 11.8% (inactive)
7 | NCCc1ccc(O)c(O)c1 | 98.2% (inactive) | 107% (inactive) | 93.1% (inactive) | 92% (inactive) | 95.6% (inactive) | 65.4% | 831% (inactive) | -10.8% (inactive) | 90.7% (inactive) | 3% (inactive) | 11.2% (inactive) | 11.9% (inactive) | -0.98% (inactive) | 94.3% (inactive) | 0.08 (inactive) | 6% (inactive) | 5.13% (inactive)
8 | O=C(O)c1ccc(N2C(=O)/C(=C\c3ccccc3)N=C2c2ccccc2)cc1 | 103% (inactive) | 106% (inactive) | 99.7% (inactive) | 110% (inactive) | 98% (inactive) | 58.6% | 120% (inactive) | -5.11% (inactive) | 111% (inactive) | 2% (inactive) | -17.4% (inactive) | -10.8% (inactive) | -0.35% (inactive) | 98.1% (inactive) | -0.2 (inactive) | -15% (inactive) | -0.18% (inactive)
9 | C[N+](C)(C)CCOP(=O)([O-])OC[C@H](O)CO | 103% (inactive) | 103% (inactive) | 105% (inactive) | 108% (inactive) | 114% (inactive) | 60.1% | 133% (inactive) | -3.77% (inactive) | 94.8% (inactive) | 1% (inactive) | 2.22% (inactive) | -6.21% (inactive) | 0.86% (inactive) | 102% (inactive) | 0.25 (inactive) | 22% (inactive) | -6.03% (inactive)
10 | O=C(NCc1ccc(N2CCCC2=O)cc1)c1ccc(F)cc1 | 103% (inactive) | 106% (inactive) | 100% (inactive) | 99.5% (inactive) | 116% (inactive) | 62.5% | 211% (inactive) | 17.6% (inactive) | 101% (inactive) | 3% (inactive) | -6.33% (inactive) | 6.32% (inactive) | -1.49% (inactive) | 107% (inactive) | -0.04 (inactive) | 2% (inactive) | 1.91% (inactive)
11 | COc1ccc(NC(=O)C2OC3OC(C)(C)OC3C3OC(C)(C)OC23)cc1 (stereo unspecified) | 98.9% (inactive) | 98.6% (inactive) | 98.3% (inactive) | 106% (inactive) | 119% (inactive) | 63.5% | 203% (inactive) | 13.4% (inactive) | 103% (inactive) | 5% (inactive) | -8.79% (inactive) | -12.6% (inactive) | 1.13% (inactive) | 106% (inactive) | -0.04 (inactive) | 5% (inactive) | 0.92% (inactive)
12 | O=C(O)CCn1cnc2ccccc2c1=O | 97.8% (inactive) | 113% (inactive) | 93.9% (inactive) | 111% (inactive) | 97.4% (inactive) | 58.8% | 172% (inactive) | 9.13% (inactive) | 101% (inactive) | 4% (inactive) | -1.18% (inactive) | -3.21% (inactive) | 5.74% (inactive) | 101% (inactive) | -0.28 (inactive) | 7% (inactive) | -8.8% (inactive)
13 | CC(C)(C)N(Cc1ccccc1)C(=O)c1ccc(Br)o1 | 103% (inactive) | 102% (inactive) | 95.7% (inactive) | 107% (inactive) | 101% (inactive) | 63.4% | 147% (inactive) | -7.08% (inactive) | 101% (inactive) | 6% (inactive) | -22.8% (inactive) | 4.28% (inactive) | -8.19% (inactive) | 97.1% (inactive) | 0.04 (inactive) | 6% (inactive) | -11.9% (inactive)
14 | CCN(CCCCCN(C)C)Cc1cc2ccccc2o1 | 101% (inactive) | 101% (inactive) | 94.8% (inactive) | 112% (inactive) | 106% (inactive) | 64.4% | 206% (inactive) | -0.43% (inactive) | 79.9% (inactive) | -1% (inactive) | -3.86% (inactive) | -2.46% (inactive) | 0.31% (inactive) | 102% (inactive) | -0.06 (inactive) | 10% (inactive) | 5.6% (inactive)
15 | CC(C)(S)[C@@H](N)C(=O)O | 97.8% (inactive) | 109% (inactive) | 87.2% (inactive) | 101% (inactive) | 98.9% (inactive) | 62.5% | 177% (inactive) | 0.94% (inactive) | 85% (inactive) | 6% (inactive) | 1.94% (inactive) | -6.4% (inactive) | 0.19% (inactive) | 98.2% (inactive) | 0.08 (inactive) | 5% (inactive) | 7.2% (inactive)
16 | COc1ccc2oc(-c3ccco3)cc(=O)c2c1 | 103% (inactive) | 92.4% (inactive) | 100% (inactive) | 88% (inactive) | 83.7% (inactive) | 59.1% | 23.9% (inactive) | -8.9% (inactive) | 96.6% (inactive) | 3% (inactive) | -0.39% (inactive) | -28.7% (inactive) | 2.89% (inactive) | 100% (inactive) | -0.28 (inactive) | 8% (inactive) | -3.4% (inactive)
17 | COc1ccc(CN2CCC(=O)NC2=O)cc1 | 102% (inactive) | 105% (inactive) | 97.7% (inactive) | 105% (inactive) | 96.5% (inactive) | 59.9% | 170% (inactive) | 3.67% (inactive) | 101% (inactive) | -2% (inactive) | -1.29% (inactive) | 33.2% (inactive) | -0.38% (inactive) | 81.3% (inactive) | 0.08 (inactive) | 2% (inactive) | 116% (active)
18 | OCCC1CN(Cc2nc(-c3ccccc3)cs2)CCN1Cc1ccc(F)cc1 (stereo unspecified) | 106% (inactive) | 98.7% (inactive) | 115% (inactive) | 100% (inactive) | 104% (inactive) | 68.6% | 312% (inactive) | -6.45% (inactive) | 103% (inactive) | 0% (inactive) | 2.61% (inactive) | -6.97% (inactive) | -2.6% (inactive) | 100% (inactive) | 0.31 (inactive) | 9% (inactive) | -6.03% (inactive)
